± gives the standard deviation.

In one test the target is T1, HaloTag-ATRX ADD domain (163-292).
T1 chain: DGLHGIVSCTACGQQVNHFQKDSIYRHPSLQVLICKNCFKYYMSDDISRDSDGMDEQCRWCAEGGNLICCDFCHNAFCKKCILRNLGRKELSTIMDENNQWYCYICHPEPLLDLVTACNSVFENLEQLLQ
Nature of the test: peptide microarray binding signal (635 nm), min-max normalized on array (fraction of array maximum); higher = stronger binding. To be noted: peptide region: Unmod H3 variant; binder concentration: 50 nM. A digest of the protocol: (§1)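 For each library, binding signal was taken as the triplicate-spot mean intensity and then min-max scaled. Spots of histone 13-mer peptide–cellulose conjugates on nitrocellulose, printed in triplicate with a Cy3 tracer, were probed for 1 h at 4°C with either biotin-labelled HaloTag reader fusions (10 nM to 1 μM) and streptavidin-Alexa Fluor 647 or rabbit histone antibodies (1:10,000 to 1:2,000) and anti-rabbit Alexa 647. Readout at 635 nm came from an Axon GenePix 4000B.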
In the case of RKSAPATGGVKKP [Unmod H3 variant R K S A P A T G G V K K P], the “peptide microarray binding signal” value was found to be 0.00398 ± 4.1e-05.

In the case of ATKAARKSAPATG [Unmod H3 variant A T K A A R K S A P A T G], the “peptide microarray binding signal” value came to 0.00646 ± 0.00048.

For ARTKQTARKSTGG [Unmod H3 variant A R T K Q T A R K S T G G], the “peptide microarray binding signal” value was 0.00445 ± 0.00012.

For VREIAQDFKTDLR [Unmod H3 variant V R E I A Q D F K T D L R], the “peptide microarray binding signal” value is 0.00495 ± 9.5e-05.

On to ATGGVKKPHRYRP [Unmod H3 variant A T G G V K K P H R Y R P], for which the “peptide microarray binding signal” value was 0.00552 ± 0.0011.

Still in this test, the particulars now being: peptide region: Unmod H3 variant; binder concentration: 500 nM.
For the molecule RKSAPATGGVKKP [Unmod H3 variant R K S A P A T G G V K K P], the “peptide microarray binding signal” value is 0.0111 ± 0.0002.

For the molecule ATKAARKSAPATG [Unmod H3 variant A T K A A R K S A P A T G], the “peptide microarray binding signal” value came to 0.0104 ± 0.0015.

Turning to ARTKQTARKSTGG [Unmod H3 variant A R T K Q T A R K S T G G], the “peptide microarray binding signal” value came out at 0.00991 ± 0.00023.

For VREIAQDFKTDLR [Unmod H3 variant V R E I A Q D F K T D L R], the “peptide microarray binding signal” value worked out at 0.0115 ± 0.00061.

Turning to ATGGVKKPHRYRP [Unmod H3 variant A T G G V K K P H R Y R P], the “peptide microarray binding signal” value turned out to be 0.00938 ± 0.0008.

In the next test the target is HaloTag-ING2 PHD (mouse Ing2 200-280). Described as above. The settings on record: peptide region: Unmod H3 variant; binder concentration: 10 nM. The procedure, abridged: as §1
On to RKSAPATGGVKKP [Unmod H3 variant R K S A P A T G G V K K P], for which the “peptide microarray binding signal” value is 0.008 ± 0.00021.

Consider ATKAARKSAPATG [Unmod H3 variant A T K A A R K S A P A T G], for which the “peptide microarray binding signal” value was found to be 0.00776 ± 0.00056.

In the case of ARTKQTARKSTGG [Unmod H3 variant A R T K Q T A R K S T G G], the “peptide microarray binding signal” value was determined as 0.00824 ± 0.00015.

For VREIAQDFKTDLR [Unmod H3 variant V R E I A Q D F K T D L R], the “peptide microarray binding signal” value turned out to be 0.00853 ± 0.00018.

Regarding ATGGVKKPHRYRP [Unmod H3 variant A T G G V K K P H R Y R P], the “peptide microarray binding signal” value came out at 0.00537 ± 0.00055.

The test is the same for the next values; noted with them: peptide region: Unmod H3 variant; binder concentration: 100 nM.
With RKSAPATGGVKKP [Unmod H3 variant R K S A P A T G G V K K P], the “peptide microarray binding signal” value was 0.021 ± 0.00036.

Consider ATKAARKSAPATG [Unmod H3 variant A T K A A R K S A P A T G], for which the “peptide microarray binding signal” value is 0.015 ± 0.0022.

Take ARTKQTARKSTGG [Unmod H3 variant A R T K Q T A R K S T G G]: the “peptide microarray binding signal” value amounted to 0.01502 ± 0.00015.

Regarding VREIAQDFKTDLR [Unmod H3 variant V R E I A Q D F K T D L R], the “peptide microarray binding signal” value came out at 0.0134 ± 0.00073.

For ATGGVKKPHRYRP [Unmod H3 variant A T G G V K K P H R Y R P], the “peptide microarray binding signal” value was 0.0186 ± 0.0068.

In the next test the target is anti-H3K4me3 antibody ab8580. The description is as above. The settings on record: peptide region: Unmod H3 variant; binder concentration: 1:2,000 dilution. A digest of the protocol:
as §1
On to RKSAPATGGVKKP [Unmod H3 variant R K S A P A T G G V K K P], for which the “peptide microarray binding signal” value came out at 0.000831 ± 5.9e-05.

As to ATKAARKSAPATG [Unmod H3 variant A T K A A R K S A P A T G], the “peptide microarray binding signal” value was determined as 0.00119 ± 3.4e-05.

ARTKQTARKSTGG [Unmod H3 variant A R T K Q T A R K S T G G]: the “peptide microarray binding signal” value came out at 0.0014 ± 4.3e-05.

Regarding VREIAQDFKTDLR [Unmod H3 variant V R E I A Q D F K T D L R], the “peptide microarray binding signal” value was 0.00247 ± 5.5e-05.

For the molecule ATGGVKKPHRYRP [Unmod H3 variant A T G G V K K P H R Y R P], the “peptide microarray binding signal” value worked out at 0.000585 ± 3.7e-05.

Staying with this test, now noted: peptide region: Unmod H3 variant; binder concentration: 1:10,000 dilution.
For RKSAPATGGVKKP [Unmod H3 variant R K S A P A T G G V K K P], the “peptide microarray binding signal” value came to 0.001312 ± 1.3e-05.

On to ATKAARKSAPATG [Unmod H3 variant A T K A A R K S A P A T G], for which the “peptide microarray binding signal” value amounted to 0.001712 ± 1.6e-05.

As for ARTKQTARKSTGG [Unmod H3 variant A R T K Q T A R K S T G G], the “peptide microarray binding signal” value stood at 0.00205 ± 7.6e-05.

Turning to VREIAQDFKTDLR [Unmod H3 variant V R E I A Q D F K T D L R], the “peptide microarray binding signal” value came out at 0.00474 ± 0.00018.

For the molecule ATGGVKKPHRYRP [Unmod H3 variant A T G G V K K P H R Y R P], the “peptide microarray binding signal” value is 0.000456 ± 1.3e-05.

For a further test, the target named is anti-H3K9me3 antibody ab8898. Described as above. To be noted: peptide region: Unmod H3 variant; binder concentration: 1:2,000 dilution. The procedure, abridged:
as §1
Regarding RKSAPATGGVKKP [Unmod H3 variant R K S A P A T G G V K K P], the “peptide microarray binding signal” value is 0.000529 ± 1.3e-05.

ATKAARKSAPATG [Unmod H3 variant A T K A A R K S A P A T G]: the “peptide microarray binding signal” value stood at 0.00142 ± 9.9e-05.

On to ARTKQTARKSTGG [Unmod H3 variant A R T K Q T A R K S T G G], for which the “peptide microarray binding signal” value was 0.00101 ± 3.2e-05.

For the molecule VREIAQDFKTDLR [Unmod H3 variant V R E I A Q D F K T D L R], the “peptide microarray binding signal” value worked out at 0.00248 ± 0.00019.

Turning to ATGGVKKPHRYRP [Unmod H3 variant A T G G V K K P H R Y R P], the “peptide microarray binding signal” value stood at 0.000227 ± 7.1e-06.

Still in this test, the particulars now being: peptide region: Unmod H3 variant; binder concentration: 1:10,000 dilution.
As to RKSAPATGGVKKP [Unmod H3 variant R K S A P A T G G V K K P], the “peptide microarray binding signal” value is 0.000692 ± 7.3e-06.

Take ATKAARKSAPATG [Unmod H3 variant A T K A A R K S A P A T G]: the “peptide microarray binding signal” value came out at 0.00127 ± 1.3e-05.

ARTKQTARKSTGG [Unmod H3 variant A R T K Q T A R K S T G G]: the “peptide microarray binding signal” value came out at 0.00115.

Consider VREIAQDFKTDLR [Unmod H3 variant V R E I A Q D F K T D L R], for which the “peptide microarray binding signal” value turned out to be 0.00259 ± 9.2e-05.

Take ATGGVKKPHRYRP [Unmod H3 variant A T G G V K K P H R Y R P]: the “peptide microarray binding signal” value was determined as 0.000461 ± 8.7e-06.

The record behind these values is the supplement of paper PMC4022240.
